Results as given in PubChem BioAssay (EPA / NIEHS).
Results filed as inconclusive are left out. Calls of active or inactive are those of the source. Rule for the calls, unless noted: active = hit-call score of the fitted dose curve at least 0.9, where 1 is the maximum; inactive = score below 0.9.

How the values were obtained:
[1] = molecular target: Hepatocyte nuclear factor 4-alpha (Homo sapiens) (UniProt P41235); assay: ATG_HNF4a_TRANS: Attagene TRANS-FACTORIAL HepG2 Assay for human Hepatocyte Nuclear Factor 4 alpha (HNF4a) (AID 2282982; active = hit-call score of the fitted dose curve at least 0.9, where 1 is the maximum); settings: HepG2 HNF4a transactivation reporter, mRNA readout
Sequence of Hepatocyte nuclear factor 4-alpha (Homo sapiens) (P41235 whole entry, looked up, the tested form may be a part): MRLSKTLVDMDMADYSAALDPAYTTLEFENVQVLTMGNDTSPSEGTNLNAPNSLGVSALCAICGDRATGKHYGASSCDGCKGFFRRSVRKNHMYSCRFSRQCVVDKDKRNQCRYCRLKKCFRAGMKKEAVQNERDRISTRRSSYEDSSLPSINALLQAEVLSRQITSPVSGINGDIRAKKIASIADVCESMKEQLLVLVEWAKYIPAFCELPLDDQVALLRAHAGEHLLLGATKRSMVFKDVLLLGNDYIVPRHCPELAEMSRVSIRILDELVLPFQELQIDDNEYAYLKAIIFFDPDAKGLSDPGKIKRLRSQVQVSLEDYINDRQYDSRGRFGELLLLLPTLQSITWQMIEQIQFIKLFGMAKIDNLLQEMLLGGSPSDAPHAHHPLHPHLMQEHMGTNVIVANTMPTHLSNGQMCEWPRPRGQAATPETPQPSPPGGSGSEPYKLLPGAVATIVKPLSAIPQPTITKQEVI
How it was run: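 Readout is fluorescent reporter-transcript fragments resolved by capillary electrophoresis after RT-PCR from HepG2 cells dosed for 24 h. Cells carried transfected GAL4-UAS reporter constructs measuring exogenous NR-GAL4 chimera activity; DMSO served as baseline.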

[2] = ATG_M_06_TRANS: Attagene TRANS-FACTORIAL HepG2 Assay for M06 Transcription Factor (Internal Marker) (AID 2282983; active = hit-call score of the fitted dose curve at least 0.9, where 1 is the maximum;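 note: reporter transcript level by RT-PCR then capillary electrophoresis fluorescence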); settings: HepG2 Attagene TRANS M06 internal marker reporter
How it was run: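 Internal-marker background readout from a multiplexed TRANS reporter system in HepG2; 24 h dosing; mRNA induction quantified by RT-PCR plus capillary electrophoresis fluorescence; DMSO as negative control and baseline.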

[3] = ATG_M_32_TRANS: Attagene TRANS-FACTORIAL HepG2 Assay for M32 Transcription Factor (Internal Marker) (AID 2282984; active = hit-call score of the fitted dose curve at least 0.9, where 1 is the maximum;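 note: transcript level of a background control reporter unit measured by RT-PCR and capillary electrophoresis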); settings: HepG2 Attagene TRANS M32 internal marker reporter
How it was run: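 Measures reporter mRNA induction in human HepG2 liver cells after 24 h chemical treatment. Transcripts from transiently transfected GAL4-UAS reporter units are amplified, fluorescently labelled and sized by capillary electrophoresis; gain of signal relative to DMSO.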

[4] = molecular target: Nuclear receptor subfamily 4 group A member 2 (Homo sapiens) (UniProt P43354); assay: ATG_NURR1_TRANS: Attagene TRANS-FACTORIAL HepG2 Assay for human Nuclear Receptor Related Protein 1 (NURR1) (AID 2282985; active = hit-call score of the fitted dose curve at least 0.9, where 1 is the maximum); settings: HepG2 Attagene TRANS reporter, mRNA readout
Sequence of Nuclear receptor subfamily 4 group A member 2 (Homo sapiens) (P43354 whole entry, looked up, the tested form may be a part): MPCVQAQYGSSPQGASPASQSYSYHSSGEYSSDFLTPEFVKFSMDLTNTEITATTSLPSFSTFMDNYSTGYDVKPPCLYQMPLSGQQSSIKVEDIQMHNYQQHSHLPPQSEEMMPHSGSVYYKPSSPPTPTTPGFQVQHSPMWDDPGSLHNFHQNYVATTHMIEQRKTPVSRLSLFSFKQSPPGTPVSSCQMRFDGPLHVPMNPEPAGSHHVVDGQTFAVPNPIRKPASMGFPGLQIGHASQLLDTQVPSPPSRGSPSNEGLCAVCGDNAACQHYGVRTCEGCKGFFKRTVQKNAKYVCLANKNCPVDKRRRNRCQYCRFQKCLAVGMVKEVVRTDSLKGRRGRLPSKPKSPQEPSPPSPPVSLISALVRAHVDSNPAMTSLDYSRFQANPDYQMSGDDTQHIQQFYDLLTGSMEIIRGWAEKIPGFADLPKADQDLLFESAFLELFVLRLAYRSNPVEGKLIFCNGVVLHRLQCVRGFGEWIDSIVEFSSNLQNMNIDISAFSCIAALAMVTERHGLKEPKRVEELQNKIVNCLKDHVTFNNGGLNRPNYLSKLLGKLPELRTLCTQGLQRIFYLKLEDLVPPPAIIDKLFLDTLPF
How it was run: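 Transient transfection of HepG2, human liver cells, with multiple GAL4-UAS reporter transcription units. Cells dosed 24 h, RNA isolated, reverse-transcribed, PCR-amplified, FAM-labelled, HpaI-digested, sized by capillary electrophoresis. DMSO served as negative control.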

[5] = molecular target: Transcriptional activator Myb (Homo sapiens) (UniProt P10242); assay: ATG_Myb_CIS: Attagene CIS-FACTORIAL HepG2 Assay for human Myeloblastosis (Myb) Proto-Oncogene Transcription Factor (AID 2282986); settings: HepG2 Attagene CIS-FACTORIAL Myb reporter transcription; actives raise or lower the signal
Sequence of Transcriptional activator Myb (Homo sapiens) (P10242 whole entry, looked up): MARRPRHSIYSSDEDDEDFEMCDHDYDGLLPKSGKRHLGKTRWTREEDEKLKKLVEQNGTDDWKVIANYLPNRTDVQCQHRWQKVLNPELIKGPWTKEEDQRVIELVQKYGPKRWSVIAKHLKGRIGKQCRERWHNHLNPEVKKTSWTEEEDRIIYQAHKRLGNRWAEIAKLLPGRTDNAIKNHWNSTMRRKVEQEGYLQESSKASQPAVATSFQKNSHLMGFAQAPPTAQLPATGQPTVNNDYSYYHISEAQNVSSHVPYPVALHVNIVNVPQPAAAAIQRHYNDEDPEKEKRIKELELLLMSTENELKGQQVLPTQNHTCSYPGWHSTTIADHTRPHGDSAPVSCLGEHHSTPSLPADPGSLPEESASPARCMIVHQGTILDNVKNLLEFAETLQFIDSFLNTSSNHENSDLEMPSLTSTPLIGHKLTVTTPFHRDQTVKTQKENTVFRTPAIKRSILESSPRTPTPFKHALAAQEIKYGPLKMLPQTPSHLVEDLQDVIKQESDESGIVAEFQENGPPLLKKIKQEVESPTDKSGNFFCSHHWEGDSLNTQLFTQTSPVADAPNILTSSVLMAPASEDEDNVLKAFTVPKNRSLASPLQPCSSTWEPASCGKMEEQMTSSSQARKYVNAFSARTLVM
How it was run: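 Multiplexed cis-reporter system in HepG2: transient transfection, 24 h treatment, mRNA readout by RT-PCR and capillary electrophoresis. Both increases and decreases are scored versus DMSO negative control.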

[6] = molecular target: Nuclear respiratory factor 1 (Homo sapiens) (UniProt Q16656); assay: ATG_NRF1_CIS: Attagene CIS-FACTORIAL HepG2 Assay for human Nuclear Respiratory Factor 1 (NRF1) Orphan Gene (AID 2282987); settings: HepG2 NRF1 cis-element reporter, Attagene multiplex; actives raise or lower the signal
Sequence of Nuclear respiratory factor 1 (Homo sapiens) (Q16656 whole entry, looked up): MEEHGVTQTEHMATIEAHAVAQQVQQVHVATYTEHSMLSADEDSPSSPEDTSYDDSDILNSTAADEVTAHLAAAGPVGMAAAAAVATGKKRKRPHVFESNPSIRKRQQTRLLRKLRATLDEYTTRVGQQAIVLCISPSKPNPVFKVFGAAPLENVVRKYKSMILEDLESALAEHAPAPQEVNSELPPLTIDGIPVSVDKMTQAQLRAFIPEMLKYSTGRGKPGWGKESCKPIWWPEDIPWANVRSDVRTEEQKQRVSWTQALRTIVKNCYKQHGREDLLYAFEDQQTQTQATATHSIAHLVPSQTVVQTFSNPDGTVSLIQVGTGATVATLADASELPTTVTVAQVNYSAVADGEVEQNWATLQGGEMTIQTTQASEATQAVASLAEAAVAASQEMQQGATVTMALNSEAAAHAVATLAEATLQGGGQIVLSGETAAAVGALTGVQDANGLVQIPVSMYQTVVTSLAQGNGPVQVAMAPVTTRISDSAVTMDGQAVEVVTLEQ
How it was run: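 Endogenous factor activity was captured via cis-element-driven reporter transcripts in HepG2 cells. Following 24 h chemical treatment, transcripts were quantified by RT-PCR and capillary electrophoresis.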

[7] = ATG_NFI_CIS: Attagene CIS-FACTORIAL HepG2 Assay for human Nuclear Factor I (NFI) (AID 2282989); settings: HepG2 cis-regulatory reporter, NFI response element transcription; actives raise or lower the signal
How it was run: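 After transient transfection of HepG2 with cis-promoter reporter constructs and 24 h dosing, RNA is reverse-transcribed, amplified, 6-FAM end-labelled and HpaI-digested before capillary analysis. Bidirectional curve fitting against DMSO.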

[8] = molecular target: Myc proto-oncogene protein (Homo sapiens) (UniProt P01106); assay: ATG_Myc_CIS: Attagene CIS-FACTORIAL HepG2 Assay for human Myelocytomatosis (Myc) Proto-Oncogene Transcription Factor (AID 2282990); settings: HepG2, Attagene cis-reporter transcription factor activity; actives raise or lower the signal
Sequence of Myc proto-oncogene protein (Homo sapiens) (P01106 whole entry, looked up): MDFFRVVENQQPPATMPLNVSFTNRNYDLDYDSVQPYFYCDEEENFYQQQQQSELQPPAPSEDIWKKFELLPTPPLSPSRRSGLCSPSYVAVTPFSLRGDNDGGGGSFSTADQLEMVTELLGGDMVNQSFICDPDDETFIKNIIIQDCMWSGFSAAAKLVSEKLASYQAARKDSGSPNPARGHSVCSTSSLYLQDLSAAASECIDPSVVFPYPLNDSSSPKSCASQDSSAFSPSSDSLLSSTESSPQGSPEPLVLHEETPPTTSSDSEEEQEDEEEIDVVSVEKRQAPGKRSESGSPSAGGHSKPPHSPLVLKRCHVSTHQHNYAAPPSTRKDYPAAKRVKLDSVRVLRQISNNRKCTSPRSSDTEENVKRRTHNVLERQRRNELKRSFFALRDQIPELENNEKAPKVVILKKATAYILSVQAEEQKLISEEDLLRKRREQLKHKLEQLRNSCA
How it was run: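 HepG2, transient MRTU transfection (cis promoters, endogenous TFs); 24 h dosing; TriZol RNA → oligo(dT) RT → PCR → 6-FAM primer extension → HpaI cut → CE. Bidirectional fit vs DMSO.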

[9] = ATG_NF_kB_CIS: Attagene CIS-FACTORIAL HepG2 Assay for human Nuclear Factor Kappa B (NF-kB) (AID 2282991); settings: HepG2 Attagene cis-factorial NF-kB reporter mRNA; actives raise or lower the signal
How it was run: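 After 24 h compound incubation, transfected HepG2 cells yield total RNA; reporter cDNA is PCR-amplified, end-labelled with 6-FAM, HpaI-digested and analysed on a genetic analyser. Endogenous factor activity, DMSO-referenced bidirectional fit.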

[10] = ATG_NRF2_ARE_CIS: Attagene CIS-FACTORIAL HepG2 Assay for human Nuclear Factor Erythroid 2 Related Factor 2 (NFR2) response to Antioxidant Response Elements (ARE) (AID 2282992); settings: HepG2 Attagene ARE/NRF2 reporter, transcription factor activity; actives raise or lower the signal
How it was run: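 Cis-factorial assay: transfected HepG2 reporter library, 24 h dosing, mRNA readout via RT-PCR/CE; DMSO-referenced bidirectional analysis.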

[11] = ATG_Oct_MLP_CIS: Attagene CIS-FACTORIAL HepG2 Assay for human Octamer-Binding Transcription Factor (Oct) (AID 2282993); settings: HepG2 Attagene cis-factorial Oct reporter, mRNA; actives raise or lower the signal
How it was run: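 Cells of the HepG2 line express promoter-controlled reporter sequences whose mRNA levels, after 24 h treatment, are measured by RT-PCR and capillary electrophoresis. Increases and decreases are scored relative to DMSO.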

[12] = molecular target: Cellular tumor antigen p53 (Homo sapiens) (UniProt P04637); assay: ATG_p53_CIS: Attagene CIS-FACTORIAL HepG2 Assay for human p53 Transcription Factor (AID 2282994); settings: HepG2 p53 cis-element reporter, Attagene mRNA; actives raise or lower the signal
Sequence of Cellular tumor antigen p53 (Homo sapiens) (P04637 whole entry, looked up): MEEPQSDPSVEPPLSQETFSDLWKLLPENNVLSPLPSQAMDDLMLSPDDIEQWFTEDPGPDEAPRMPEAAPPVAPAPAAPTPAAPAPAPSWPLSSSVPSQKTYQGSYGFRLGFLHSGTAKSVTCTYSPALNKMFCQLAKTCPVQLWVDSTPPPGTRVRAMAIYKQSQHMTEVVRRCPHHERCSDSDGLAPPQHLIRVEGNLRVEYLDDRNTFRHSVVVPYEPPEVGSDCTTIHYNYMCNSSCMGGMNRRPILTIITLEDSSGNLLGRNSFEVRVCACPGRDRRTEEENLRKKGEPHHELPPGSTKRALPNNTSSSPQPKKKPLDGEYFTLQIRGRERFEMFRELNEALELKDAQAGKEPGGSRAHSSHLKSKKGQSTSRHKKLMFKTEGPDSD
How it was run: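 Using HepG2 hepatoma cells carrying cis-acting multiplexed reporters, mRNA induction is detected after a 24 h exposure. Gain- and loss-of-signal responses are fitted relative to DMSO-treated cells.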

[13] = BSK_3C_TissueFactor: BioMAP Diversity Plus: 3C Assay for Tissue Factor Biomarker Activity (AID 2282997); settings: BioMAP 3C HUVEC, tissue factor biomarker readout; actives raise or lower the signal
How it was run: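 Endothelial monolayers (human umbilical vein, primary) are dosed, incubated 24 h, and assayed for Tissue Factor by ELISA; DMSO serves as negative control for bidirectional fitting.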

[14] = BSK_3C_uPAR: BioMAP Diversity Plus: 3C Assay for Urokinase-type plasminogen activator receptor (uPAR) Biomarker Activity (AID 2282998); settings: BioMAP 3C HUVEC, uPAR biomarker ELISA; actives raise or lower the signal
How it was run: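 Endothelial primary cells of human umbilical vein origin received test chemical; 24 h later uPAR was assayed by ELISA. Fitting was bidirectional, DMSO as negative control.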

[15] = BSK_4H_Eotaxin3: BioMAP Diversity Plus: 4H Assay for Eotaxin 3 Biomarker Activity (AID 2283000); settings: primary human endothelial cells (HUVEC); actives raise or lower the signal
How it was run: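 ELISA quantitation of CCL26 (Eotaxin-3) protein from chemically dosed human vascular endothelial cells at 24 h; increases and decreases both scored relative to DMSO-treated baseline.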

[16] = molecular target: human Peroxisome Proliferator-activated Receptor alpha (PPARa), PPARA (gene 5465) (UniProt Q07869); assay: ATG_PPARa_TRANS: Attagene TRANS-FACTORIAL HepG2 Assay for human Peroxisome Proliferator-activated Receptor alpha (PPARa) (AID 2283001; active = hit-call score of the fitted dose curve at least 0.9, where 1 is the maximum;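 for AC50: potency for gain of reporter signal over DMSO so agonist or activator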)
Sequence of human Peroxisome Proliferator-activated Receptor alpha (PPARa), PPARA (gene 5465) (Q07869 whole entry, looked up, the tested form may be a part): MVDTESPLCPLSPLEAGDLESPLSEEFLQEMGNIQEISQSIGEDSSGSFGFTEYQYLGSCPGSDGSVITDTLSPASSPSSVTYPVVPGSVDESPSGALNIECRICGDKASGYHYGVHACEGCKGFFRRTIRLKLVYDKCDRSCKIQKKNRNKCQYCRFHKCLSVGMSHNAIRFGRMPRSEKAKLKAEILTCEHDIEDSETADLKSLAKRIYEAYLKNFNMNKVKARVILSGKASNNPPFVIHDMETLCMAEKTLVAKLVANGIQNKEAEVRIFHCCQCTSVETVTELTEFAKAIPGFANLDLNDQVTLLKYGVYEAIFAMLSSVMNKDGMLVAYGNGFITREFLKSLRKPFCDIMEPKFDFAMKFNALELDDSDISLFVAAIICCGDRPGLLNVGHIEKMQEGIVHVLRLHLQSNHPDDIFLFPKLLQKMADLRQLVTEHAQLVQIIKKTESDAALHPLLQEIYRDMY
How it was run: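 Read-out is fluorescence of reporter cDNA fragments resolved by capillary electrophoresis after RT-PCR. Human HepG2 liver cells carried transfected PPARa-Gal4 chimera and GAL4-UAS reporter units, treated 24 h; activity scored as increase over DMSO.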

[17] = read-out: Intercellular Adhesion Molecule 1 (ICAM1), ICAM1 (gene 3383); assay: BSK_3C_ICAM1: BioMAP Diversity Plus: 3C Assay for Intercellular Adhesion Molecule 1 (ICAM1) Biomarker Activity (AID 2283003); settings: primary human endothelial cells (HUVEC); actives raise or lower the signal
How it was run: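 ICAM-1 levels measured by ELISA after HUVEC cultures in the 3C system had been dosed for 24 h. Gain or loss of signal relative to DMSO was fitted in both directions.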

[18] = molecular target: human Peroxisome Proliferator-activated Receptor delta (PPARd), PPARD (gene 5467) (UniProt Q03181); assay: ATG_PPARd_TRANS: Attagene TRANS-FACTORIAL HepG2 Assay for human Peroxisome Proliferator-activated Receptor delta (PPARd) (AID 2283002; active = hit-call score of the fitted dose curve at least 0.9, where 1 is the maximum)
Sequence of human Peroxisome Proliferator-activated Receptor delta (PPARd), PPARD (gene 5467) (Q03181 whole entry, looked up, the tested form may be a part): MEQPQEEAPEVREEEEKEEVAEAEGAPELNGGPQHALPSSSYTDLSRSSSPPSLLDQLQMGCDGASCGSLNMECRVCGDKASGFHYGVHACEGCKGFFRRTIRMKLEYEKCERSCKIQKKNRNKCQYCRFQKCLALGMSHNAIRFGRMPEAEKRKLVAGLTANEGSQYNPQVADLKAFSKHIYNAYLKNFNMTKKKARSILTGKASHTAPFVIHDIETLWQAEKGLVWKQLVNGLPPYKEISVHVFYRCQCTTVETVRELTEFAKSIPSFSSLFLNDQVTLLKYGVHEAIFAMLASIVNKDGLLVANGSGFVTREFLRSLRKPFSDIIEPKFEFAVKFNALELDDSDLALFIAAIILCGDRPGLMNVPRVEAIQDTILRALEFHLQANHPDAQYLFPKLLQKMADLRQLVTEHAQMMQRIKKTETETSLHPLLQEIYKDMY
How it was run: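 Transient HepG2 transfection (multiple GAL4-UAS RTUs, chimeric receptor-Gal4); 24 h dosing; total RNA → oligo(dT) RT → PCR → 6-FAM primer extension → HpaI cut → CE. Positive direction vs DMSO.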

[19] = molecular target: human Retinoic Acid Receptor beta (RARb), RARB (gene 5915) (UniProt P10826); assay: ATG_RARb_TRANS: Attagene TRANS-FACTORIAL HepG2 Assay for human Retinoic Acid Receptor beta (AID 2283004; active = hit-call score of the fitted dose curve at least 0.9, where 1 is the maximum)
Sequence of human Retinoic Acid Receptor beta (RARb), RARB (gene 5915) (P10826 whole entry, looked up, the tested form may be a part): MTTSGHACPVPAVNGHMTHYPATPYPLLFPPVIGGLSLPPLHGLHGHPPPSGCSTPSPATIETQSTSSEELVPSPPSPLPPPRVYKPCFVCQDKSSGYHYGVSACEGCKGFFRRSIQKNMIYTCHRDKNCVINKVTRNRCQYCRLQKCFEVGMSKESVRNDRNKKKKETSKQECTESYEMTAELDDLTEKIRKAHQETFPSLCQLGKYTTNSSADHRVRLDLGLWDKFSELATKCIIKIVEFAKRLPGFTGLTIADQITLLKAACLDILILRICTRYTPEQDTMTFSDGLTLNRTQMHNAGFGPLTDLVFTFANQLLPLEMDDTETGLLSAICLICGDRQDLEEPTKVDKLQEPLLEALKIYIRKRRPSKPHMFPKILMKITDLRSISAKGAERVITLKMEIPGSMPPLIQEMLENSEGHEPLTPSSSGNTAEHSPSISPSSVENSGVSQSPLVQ
How it was run: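 Fluorescent capillary-electrophoresis detection of GAL4-UAS reporter mRNA defines the endpoint, with induction over DMSO-treated wells scored as activity. Transiently transfected human hepatoma HepG2 cells expressing exogenous NR–Gal4 proteins are exposed to test chemicals for 24 h.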

Measured: AC50

Cc1ccc2nc3sc(=O)sc3nc2c1
active: [1] 6.47 µM | [5] 25 µM | [6] 12.2 µM | [8] 6.38 µM | [10] 4.06 µM | [11] 6.95 µM | [14] 3.43 µM | [15] 5.95 µM | [17] 7.74 µM
inactive: [2] | [3] | [4] | [7] | [9] | [12] | [13] | [16]

CC1(C)[C@H](/C=C2\CCSC2=O)[C@@H]1C(=O)OCc1coc(Cc2ccccc2)c1
inactive: [1] | [2] | [3] | [4] | [5] | [7] | [8] | [9] | [11] | [12] | [16] | [18]
active: [10] 35.8 µM

CC(C)CP(=S)(S)CC(C)C
inactive: [1] | [2] | [3] | [5] | [6] | [7] | [8] | [9] | [10] | [11] | [12]

ClCc1ccccc1CCl
inactive: [1] | [2] | [3] | [4] | [5] | [6] | [7] | [19]
active: [8] 33.4 µM | [9] 25.1 µM | [10] 8.19 µM | [11] 21.2 µM

Oc1c(Br)cc(Br)cc1Br
inactive: [1] | [2] | [3] | [4] | [5] | [7] | [8] | [9] | [13] | [15] | [17]
active: [10] 26.9 µM | [11] 57.1 µM | [14] 30.1 µM | [16] 13.3 µM

COc1ccccc1N
inactive: [1] | [2] | [3] | [4] | [5] | [6] | [7] | [8] | [10] | [11] | [13] | [14] | [15] | [16] | [17] | [19]

COC(F)(C(F)(F)C(F)(F)F)C(F)(C(F)(F)F)C(F)(F)F (stereo unspecified)
inactive: [1] | [2] | [3] | [4] | [5] | [6] | [7] | [8] | [9] | [10] | [11] | [12] | [18]

O=CCCl
active: [6] 25.5 µM | [8] 24.5 µM | [9] 32.7 µM | [10] 23.6 µM | [11] 26 µM
inactive: [1] | [2] | [3] | [4] | [5] | [7] | [12] | [16] | [19]
